MCF10A rereplic – induces DNA re-replication in MCF 10a normal breast cells; MCF 10A DNA re-replication, Hoechst nuclear intensity, 48 h; Potency, µM (series often up to 46.1 µM), actives largely listed as activators; 2.9% of 350,000 active; note: nearly all actives have a fitted effect of over 50% in size
ELG1 repair inh – inhibitors of ELG1-dependent DNA repair in HEK293T cells; 2.3% of 330,000 active; Potency, µM (highest dose often 46.1 µM), hits mostly inhibitors; HEK293T ELG1-luciferase reporter, luminescence, 16 h; DNA damage induced by 5-fluorouridine; note: nearly all actives have a fitted effect of over 55% in size
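DMSO vehicle served as the neutral condition. Each well held 2,000 cells given 5-fluorouridine plus compound; after 16 hr at 37 °C/5% CO2, ONE-Glo was added and luciferase measured 30 min later.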
SW480 rerep – induces DNA re-replication in SW480 colon adenocarcinoma cells; SW480 DNA re-replication, Hoechst DNA content imaging, 48 h; Potency, µM (titrated, usually from 46.1 µM), usual class: activators; 1.8% of 340,000 active; note: nearly all actives have a fitted effect of over 55% in size
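First, 250 cells per well were seeded. Next, compound or vehicle (23 nL) was pinned in, plates sat 48 hr at 37 C. Finally Hoechst was added for 40 min before fluorescence scanning.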
p53 reactivator – mutant p53 re-activation in reporter cells | H1299 p53-A138V BP100-luciferase reporter, luminescence, 24 h | Potency, µM (highest dose often 92.2 µM), hits mostly activators | 0.063% of 320,000 active | AID 504706; note: nearly all actives have a fitted effect of over 45% in size
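H1299 (p53-null), stable ts p53-A138V + BP100-Luc; 1000 cells/well, Opti-MEM/10% FBS; cpd 4 pt, 1:5; 24 h, 37 deg C, 5% CO2; detection reagent 10 min RT; luminescence.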
A-T KAP1 phos – potential ataxia-telangiectasia treatment | Potency, µM (series often up to 57.5 µM), most hits filed as activators | AID 485349 | 0.19% of 320,000 active | F2112 A-T fibroblasts, KAP-1 phosphorylation AlphaLISA; neocarzinostatin DNA damage 30 min before lysis; note: nearly all actives have a fitted effect of over 45% in size
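hTERT-immortalized A-T patient fibroblasts (F2112), 500 cells/well in OPTI-MEM, 1% FBS, got compounds for 60 min, then NCS for 30 min at 37C. Lysates were then assayed for phospho-KAP-1 by AlphaLISA (anti-pKAP1 donor, anti-KAP1 acceptor beads), 6 hr at 25C.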
ELG1 genotox – genotoxicity induction in ELG1-luciferase HEK293T cells | 1.3% of 330,000 active | Potency, µM (top dose mostly 46 µM), actives largely listed as activators | AID 504466 | HEK293T ELG1-luciferase reporter, luminescence, 16 h; note: nearly all actives have a fitted effect of over 60% in size
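Quantitative HTS format in 1536-well plates. HEK293T ELG1-luciferase reporter cells receive test compound and are incubated 16 hr at 37 °C, 5% CO2; ONE-Glo added, 30 min room temperature, then luminescence read.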
A number is an active result; – = inactive; ? = inconclusive; · = not tested or not shown; ! = not confirmed by another sample; [ ] = remark or other dose. Compounds with a hit are over-represented: about 7.1% of the library has one in this group of screens. Calls come from the whole dose curve; as a rule, active = well fitted curve in the direction sought with a large enough effect; inconclusive = small, poorly fitted or top-dose-only effect, or another doubt; inactive = no such curve, though single readings can be large; an effect the other way counts as inactive or inconclusive.

SMILES | MCF10A rereplic | ELG1 repair inh | SW480 rerep | p53 reactivator | A-T KAP1 phos | ELG1 genotox
COc1cc(C)nc(NCc2ccccc2)n1 | – | ? | – | – | – | –
CCCCCC(=O)N1CCN(S(=O)(=O)c2ccc3c(c2)OCCO3)CC1 | – | – | – | – | – | –
COc1ccc(Cl)cc1NC(=O)C1CCCN(c2ncnc3c2nc2n3CCCCC2)C1 (configuration not stated) | – | ? | – | – | – | –
Cn1c(=O)[nH]c(=O)c2c1nc(Br)n2CCCSc1nc2ccccc2o1 | 13µM | ? | 7.3µM | – | – | ?
COc1cccc(C(=O)N/N=C(/c2ccccc2)c2ccccn2)c1 | ? | – | ? | – | – | –
C/C(=N\NC(=O)C1(C)CC1(Br)Br)c1cccc(NC(=O)c2ccc(C)o2)c1 (configuration not stated) | – | 7.3µM | – | – | – | –
Cc1ccc(NC(=O)CCNS(=O)(=O)c2cc(Br)cnc2N)cc1Cl | 18µM | – | – | – | – | –
CCOc1ccc(NS(=O)(=O)c2ccc(C(=O)NCC(c3ccco3)N3CCCC3)cc2)cc1 (configuration not stated) | – | – | – | ? | – | –
CC(=O)c1sc(NC(=O)CCN2C(=O)c3ccccc3C2=O)nc1C | – | – | – | – | – | –
COc1cc(CNC(C)c2ccccc2)cc(Br)c1OCc1ccc(F)cc1 (configuration not stated) | ? | – | ? | · | – | –
Fc1cccc(Cl)c1C1Nc2cccc3cccc(c23)N1 | – | – | – | · | – | –
Cc1ccccc1-c1nc(Cc2ccc(Cl)cc2)no1 | – | ? | – | – | – | 23µM
CNC(=S)N1N=C(c2ccc(Br)cc2)CC1c1ccc(Br)cc1 (configuration not stated) | –[0.0737 µM] | 5.8µM | ? | – | – | –
O=C(Nc1ccc(Cl)cn1)c1ccc2c(Cl)c3c(nc2c1)CCC3 | – | ? | – | – | – | ?
CCOC(=O)CN1C=C(c2ccc3ccccc3n2)C(C[N+](=O)[O-])c2ccccc21 (configuration not stated) | 16µM | ? | ? | – | · | –
Cc1ccc(Nc2cc(C)nc(NCc3ccccc3)n2)cc1 | 18µM | – | ? | – | – | –
CC1CCN(C(=O)COC(=O)c2cc([N+](=O)[O-])ccc2N2CCOCC2)CC1 | – | – | – | – | – | –
O=C(NC1CCCC1)C(c1ccccn1)N(C(=O)c1csnn1)c1ccccc1Cl (configuration not stated) | – | – | – | – | – | –
O=c1/c(=C\c2ccc(O)cc2)sc2n1C(c1ccccc1)C(c1ccccc1)=NN=2 (configuration not stated) | 7.3µM | – | ? | – | – | –
O=C(N1CCN(c2ccccn2)CC1)N1c2ccccc2Sc2ccccc21 | ? | – | 0.65µM | – | – | –
COc1ccc(Cc2nc(-c3ccccc3)no2)cc1 | – | ? | – | – | – | 16µM
COc1ccc(S(=O)(=O)N[C@@H](CSCc2ccccc2)C(=O)O)cc1 | – | – | – | – | – | –
CC(C)c1ccccc1-n1c(SCC(=O)N2CCc3ccccc3C2)nc2ccccc2c1=O | ? | 26µM | – | – | – | –
O=C(COC(=O)c1cc([N+](=O)[O-])ccc1N1CCOCC1)Nc1ccccc1OC(F)F | – | ? | ? | – | – | –
CN(C)S(=O)(=O)c1cccc(NC(=O)CSc2nc3ccccc3n2-c2ccccc2)c1 | ? | 18µM | ? | – | – | –
SMILES | MCF10A rereplic | ELG1 repair inh | SW480 rerep | p53 reactivator | A-T KAP1 phos | ELG1 genotox
Cc1cc(-c2nnco2)c(C)n1-c1ccccc1 | – | ? | – | ? | – | 11.2µM
COc1cccc(-c2ccc(NC(=O)C3CCCN(Cc4cnn(C(C)C)c4)C3)cc2)c1 (configuration not stated) | 18µM | – | ? | – | – | –
CCOC(=O)N1CCC(NC(=O)c2ccc3c(c2)N(C)C(=O)/C(=C/c2cccc(OC)c2)S3)CC1 | ? | ? | – | – | – | –
CCOC(=O)CSc1ccc2ccccc2n1 | – | – | – | – | – | –
COc1cc(CNC(C)c2ccccc2)cc(Br)c1OCc1ccccc1 (configuration not stated) | ? | ? | 23µM | – | – | –
Cc1cccc(C)c1Nc1nnc(SC/C(O)=C(\C#N)c2nc3ccccc3[nH]2)s1 | ? | ? | ? | – | – | –
Cc1occc1-c1nc(-c2ccncc2)no1 | – | ? | – | ? | – | 18µM
CSc1ccc(COC(=O)c2cc([N+](=O)[O-])ccc2N2CCOCC2)cc1 | ? | – | 0.058µM | – | – | –
Cc1ccccc1-c1nnc(-c2ccc(Cl)cc2)o1 | – | ? | – | ? | – | 16µM
O=C1CCC(=O)N1CCCCCc1nc(-c2ccccc2)no1 | – | ? | – | ? | – | 21µM
CCOC(=O)c1c(NC(=O)/C=C/C(=O)O)sc(C)c1-c1ccc(C(C)(C)C)cc1 | ? | 12µM | 18µM | – | ? | –
O=C(c1cc(-c2cccc(O)c2)on1)N1CCCCCC1 | – | ? | – | ? | – | 13µM
Cn1cc(/C=C(\C#N)C(=O)Nc2cccc([N+](=O)[O-])c2)c2ccccc21 | 9.2µM | ? | ? | – | – | –
CCOC(=O)Cc1csc(SCC(=O)Nc2oc(C)c3c(C)n[nH]c(=O)c23)n1 | – | – | – | – | – | –
CN(CC(=O)Nc1cccc(F)c1)C(=O)c1cc(-c2ccco2)nc2ccccc12 | ? | ? | ? | – | – | –
CC(NC1CCCCC1)C(=O)NN=C(c1ccccc1)c1ccccc1 (configuration not stated) | – | – | – | – | – | –
COc1ccc(Cc2nc(-c3ccc(-n4cccc4)cc3)no2)cc1 | – | – | – | – | – | –
CCc1nc(SCC(=O)N2CCN(c3ccccc3)CC2)c2oc3ccccc3c2n1 | 9.2µM | ? | – | – | – | –
CCOc1ccc(S(=O)(=O)N2CCN(C(=O)c3oc4ccc(OC)cc4c3C)CC2)cc1 | – | 20.6µM | – | – | – | –
O=C(CCCN1CCC(C(=O)c2ccc(F)cc2)CC1)c1ccc(F)cc1 | 21µM! | – | – | – | – | –
O=S(=O)(c1ccccc1)N1CCNCC1 | – | · | – | · | · | ·
Cc1nc(NC(=O)CSc2nnc(C3CC3)n2N)c(Cl)cc1Cl | – | – | ? | – | – | –
Cc1ccccc1C1NC(c2ccccc2C)C(C)C(=O)C1C (configuration not stated) | – | – | – | – | – | –
O=C(O)/C(=C\c1ccc2ccccc2c1)c1cccc2ccccc12 | – | · | – | · | · | ·
